Laboratory results: PMC5700166

Target: GST-Hu-p50 (Homo sapiens, UniProt P19838 7-356)
Test: protein-binding microarray (PBM); PBM: ~300 nM protein, 6 mM HEPES pH 7.8, 80 mM KCl, 0.5 mM EDTA, 0.5 mM EGTA, 6% glycerol, 35 ng/ul poly-dIdC, 1% milk, 1 h, room temperature; Ap Aiptasia and Nv Nematostella (sea anemones) / Co Capsaspora / Aq Amphimedon (sponge) / Dm Drosophila / Hu human; RHD is the Rel homology domain; high values mean tight binding
Conditions: dsDNA, one strand shown

Sequence of GST-Hu-p50 (P19838 7-356): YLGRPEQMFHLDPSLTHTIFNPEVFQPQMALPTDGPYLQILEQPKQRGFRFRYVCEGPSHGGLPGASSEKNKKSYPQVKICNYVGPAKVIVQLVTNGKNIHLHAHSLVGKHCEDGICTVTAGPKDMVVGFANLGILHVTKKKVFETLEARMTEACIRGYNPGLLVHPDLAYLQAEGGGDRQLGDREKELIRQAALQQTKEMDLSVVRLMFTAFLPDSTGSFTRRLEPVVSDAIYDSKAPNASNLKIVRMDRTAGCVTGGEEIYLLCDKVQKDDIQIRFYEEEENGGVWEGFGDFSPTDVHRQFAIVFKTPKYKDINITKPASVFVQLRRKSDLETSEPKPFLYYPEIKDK

Question: With “CCGATTAACATCAAATATTCCCATGATGTTAATCGGGTCTTGATTCGCTTGACGCTGCTG” as the sequence, how does the binding signal read?
Answer: 2.88 z-score

Question: With “CCGATTAACATCAGGGAATCTCATGATGTTAATCGGGTCTTGATTCGCTTGACGCTGCTG” as the sequence, how does the binding signal read?
Answer: 2.5 z-score

Question: “CCGATTAACATCAAAATTCCCGGTGATGTTAATCGGGTCTTGATTCGCTTGACGCTGCTG” was tested. Which binding signal did it give?
Answer: 4.89 z-score

Question: With “CCGATTAACATCAATATTTACCCTGATGTTAATCGGGTCTTGATTCGCTTGACGCTGCTG” as the sequence, how does the binding signal read?
Answer: 3.16 z-score

Question: “CCGATTAACATCAGGGCAGTACCTGATGTTAATCGGGTCTTGATTCGCTTGACGCTGCTG” was tested. Which binding signal did it give?
Answer: 2.22 z-score

Question: “CCGATTAACATCAAACTCTCCCCTGATGTTAATCGGGTCTTGATTCGCTTGACGCTGCTG” was tested. Which binding signal did it give?
Answer: 4.08 z-score

Question: “CCGATTAACATCACCGGAATTCCTGATGTTAATCGGGTCTTGATTCGCTTGACGCTGCTG” was tested. Which binding signal did it give?
Answer: 2.71 z-score

Question: How did the binding signal turn out when “CCGATTAACATCAGATTCTCCCCTGATGTTAATCGGGTCTTGATTCGCTTGACGCTGCTG” was run?
Answer: 4.4 z-score

Question: Which binding signal does the source give for “CCGATTAACATCAGGAATATACCTGATGTTAATCGGGTCTTGATTCGCTTGACGCTGCTG” here?
Answer: 1.06 z-score

Question: Which binding signal does the source give for “CCGATTAACATCAGGGATTACCATGATGTTAATCGGGTCTTGATTCGCTTGACGCTGCTG” here?
Answer: 1.76 z-score

Question: How did the binding signal turn out when “CCGATTAACATCAGGGGGGGTACTGATGTTAATCGGGTCTTGATTCGCTTGACGCTGCTG” was run?
Answer: 3.91 z-score

Question: Which binding signal does the source give for “CCGATTAACATCACACATTTCCCTGATGTTAATCGGGTCTTGATTCGCTTGACGCTGCTG” here?
Answer: 3.2 z-score

Question: Which binding signal does the source give for “CCGATTAACATCAGGTAATTCCATGATGTTAATCGGGTCTTGATTCGCTTGACGCTGCTG” here?
Answer: 2.14 z-score

Question: How did the binding signal turn out when “CCGATTAACATCAGGGCGTCCCCTGATGTTAATCGGGTCTTGATTCGCTTGACGCTGCTG” was run?
Answer: 4.86 z-score

Question: How did the binding signal turn out when “CCGATTAACATCAGGGATCCCCATGATGTTAATCGGGTCTTGATTCGCTTGACGCTGCTG” was run?
Answer: 4.35 z-score

Question: With “CCGATTAACATCACCCCTCCCCATGATGTTAATCGGGTCTTGATTCGCTTGACGCTGCTG” as the sequence, how does the binding signal read?
Answer: 3.16 z-score

Question: For “CCGATTAACATCAAACAACCCCCTGATGTTAATCGGGTCTTGATTCGCTTGACGCTGCTG”, which binding signal is on record?
Answer: 5.05 z-score

Question: With “CCGATTAACATCAGTCCCGCACTTGATGTTAATCGGGTCTTGATTCGCTTGACGCTGCTG” as the sequence, how does the binding signal read?
Answer: 1.18 z-score

Question: For “CCGATTAACATCAGGGGCACCCCTGATGTTAATCGGGTCTTGATTCGCTTGACGCTGCTG”, which binding signal is on record?
Answer: 3.94 z-score

Question: For “CCGATTAACATCAAATTCCCAGATGATGTTAATCGGGTCTTGATTCGCTTGACGCTGCTG”, which binding signal is on record?
Answer: 2.58 z-score

Question: For “CCGATTAACATCAGGACGTTCCCTGATGTTAATCGGGTCTTGATTCGCTTGACGCTGCTG”, which binding signal is on record?
Answer: 1.71 z-score

Question: Which binding signal does the source give for “CCGATTAACATCAGAGAAGTCCCTGATGTTAATCGGGTCTTGATTCGCTTGACGCTGCTG” here?
Answer: 5.25 z-score

Question: For “CCGATTAACATCAGGAATACCCCTGATGTTAATCGGGTCTTGATTCGCTTGACGCTGCTG”, which binding signal is on record?
Answer: 5.04 z-score

Question: For “CCGATTAACATCAAGGGATCCCCTGATGTTAATCGGGTCTTGATTCGCTTGACGCTGCTG”, which binding signal is on record?
Answer: 5.23 z-score

Question: How did the binding signal turn out when “CCGATTAACATCAGGGGTTTCACTGATGTTAATCGGGTCTTGATTCGCTTGACGCTGCTG” was run?
Answer: 4.22 z-score

Question: “CCGATTAACATCAAAAAACCGTTTGATGTTAATCGGGTCTTGATTCGCTTGACGCTGCTG” was tested. Which binding signal did it give?
Answer: 1.52 z-score

Question: How did the binding signal turn out when “CCGATTAACATCAGGGGCGGGAATGATGTTAATCGGGTCTTGATTCGCTTGACGCTGCTG” was run?
Answer: 2.9 z-score

Question: “CCGATTAACATCAGGAATTACCATGATGTTAATCGGGTCTTGATTCGCTTGACGCTGCTG” was tested. Which binding signal did it give?
Answer: 2.05 z-score

Question: For “CCGATTAACATCACAAATTCCCATGATGTTAATCGGGTCTTGATTCGCTTGACGCTGCTG”, which binding signal is on record?
Answer: 3.86 z-score

Question: Which binding signal does the source give for “CCGATTAACATCAAGGAAAAACCTGATGTTAATCGGGTCTTGATTCGCTTGACGCTGCTG” here?
Answer: 1.12 z-score

Question: Which binding signal does the source give for “CCGATTAACATCAGGATCTTCCCTGATGTTAATCGGGTCTTGATTCGCTTGACGCTGCTG” here?
Answer: 1.9 z-score

Question: With “CCGATTAACATCAATGGGAATTCTGATGTTAATCGGGTCTTGATTCGCTTGACGCTGCTG” as the sequence, how does the binding signal read?
Answer: 3.4 z-score

Question: How did the binding signal turn out when “CCGATTAACATCAGGGAAAGGTATGATGTTAATCGGGTCTTGATTCGCTTGACGCTGCTG” was run?
Answer: 2.11 z-score

Question: With “CCGATTAACATCAGGTATTTTTATGATGTTAATCGGGTCTTGATTCGCTTGACGCTGCTG” as the sequence, how does the binding signal read?
Answer: 3.11 z-score

Question: With “CCGATTAACATCAGGGTTTTCCATGATGTTAATCGGGTCTTGATTCGCTTGACGCTGCTG” as the sequence, how does the binding signal read?
Answer: 2.46 z-score

Question: How did the binding signal turn out when “CCGATTAACATCACCAGTTTCCCTGATGTTAATCGGGTCTTGATTCGCTTGACGCTGCTG” was run?
Answer: 2.39 z-score

Question: “CCGATTAACATCAGATATTTCCCTGATGTTAATCGGGTCTTGATTCGCTTGACGCTGCTG” was tested. Which binding signal did it give?
Answer: 3.91 z-score

Question: “CCGATTAACATCAAAATTCCCATTGATGTTAATCGGGTCTTGATTCGCTTGACGCTGCTG” was tested. Which binding signal did it give?
Answer: 4.55 z-score

Question: “CCGATTAACATCACGTAAACCCCTGATGTTAATCGGGTCTTGATTCGCTTGACGCTGCTG” was tested. Which binding signal did it give?
Answer: 3.75 z-score
